According to PubChem BioAssay (NCATS):
Records with an inconclusive call do not appear. A call without a number means that no potency is given here. Calls of active or inactive are those of the source. Unless noted, the call rests on the fitted dose curve; in most records, active means well fitted curve in the direction sought with a large enough effect; inconclusive means small, poorly fitted or top-dose-only effect, or another doubt; inactive means no such curve, though single readings can be large; an effect the other way counts as inactive or inconclusive.

biological target: Calcium and integrin-binding protein 1 (Homo sapiens) (UniProt Q99828); test: Primary qHTS for Identification of Calcium Integrin Binding Protein 1 (CIB1) Competitor (AID 1508620); settings: CIB1-GST / FITC-alphaIIb peptide fluorescence polarization; series mostly up to 114 µM
Sequence (Q99828 whole entry, looked up): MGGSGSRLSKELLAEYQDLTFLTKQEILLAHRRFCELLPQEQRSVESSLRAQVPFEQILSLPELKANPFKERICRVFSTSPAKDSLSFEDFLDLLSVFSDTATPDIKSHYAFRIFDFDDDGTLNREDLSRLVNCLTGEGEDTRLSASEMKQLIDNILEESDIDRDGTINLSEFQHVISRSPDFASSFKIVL
Outline: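 Fluorescence polarization competition: CIB1-GST (1 uM final) preincubated with compound 15 min at room temperature, then FITC-labeled alphaIIb peptide (100 nM final) added for another 15 min. Polarization read at Ex 480/Em 540.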
Potency means the concentration at half of the fitted maximal effect.

| SMILES | Potency |
| --- | --- |
| Cc1cccc(NC(=O)N[C@@H]2N=C(c3ccccc3)c3ccccc3N(C)C2=O)c1 | inactive |
| CCc1c(C(=O)C(N)=O)c2c(OCC(=O)OC)cccc2n1Cc1ccccc1 | inactive |
| C1=C2CCCN[C@H]2[C@@H]2C[C@H]1[C@H]1CCCCN1C2 | inactive |
| CC(C)[C@@H](CN1CC[C@@](C)(c2cccc(O)c2)[C@@H](C)C1)NC(=O)[C@H]1Cc2ccc(O)cc2CN1 | inactive |
| COC1C(O)C(C)OC(OC2C(CO)O[C@@H](O[C@@H]3CC4CCC5C(CC[C@]6(C)[C@@H](C7=CC(=O)OC7)CC[C@]56O)[C@@]4(C)[C@H](O)C3)C(O)C2O)C1O (some centres undefined) | inactive |
| COCC1OC(=O)c2coc3c2C1(C)C1=C(C3=O)C2CCC(=O)C2(C)CC1O (centres undefined) | inactive |
| COC1CC(O[C@H]2CC[C@]3(C=O)C4CC[C@]5(C)[C@@H](C6=CC(=O)OC6)CC[C@]5(O)[C@@H]4CC[C@]3(O)C2)OC(C)C1O[C@@H]1O[C@H](CO)[C@@H](O)[C@H](O)[C@H]1O (some centres undefined) | inactive |
| C[CH2][Hg][S]c1ccccc1C(=O)O | 22.4 µM (active) |
| COC1CC(OC2CCC3(C)C(CCC4C3CCC3(C)C(C5=CC(=O)OC5)C(OC(C)=O)CC43O)C2)OC(C)C1OC1OC(CO)C(O)C(O)C1O (centres undefined) | inactive |
| CN[C@H]1[C@H](O)[C@H](O[C@@H]2[C@@H](O)[C@H](O[C@H]3O[C@H]([C@H](C)O)[C@@H](O)[C@H](O)[C@H]3N)[C@@H](N)C[C@H]2N)OC[C@@]1(C)O | inactive |
| CC1=C2C[C@H]3[C@@H](CC=C4C[C@@H](O)CC[C@@]43C)[C@@H]2CC[C@]12O[C@@H]1C[C@H](C)CN[C@H]1[C@H]2C | inactive |
| CO[C@H]1[C@H](O)[C@H](O[C@H]2CC[C@]3(C)C4CC[C@]5(C)[C@H](C6=CC(=O)OC6)CC[C@]5(O)C4CC[C@@H]3C2)O[C@@H](C)[C@@H]1O (some centres undefined) | inactive |
| C[C@H]1O[C@@H](O[C@H]2C[C@@H](O)[C@]3(CO)C4C(CC[C@]3(O)C2)[C@@]2(O)CC[C@H](C3=CC(=O)OC3)[C@@]2(C)C[C@H]4O)[C@@H](O)[C@@H](O)[C@H]1O (some centres undefined) | inactive |
| CN(C(=O)Cc1ccccc1)C(CN1CCCC1)c1ccccc1 (centres undefined) | inactive |
| Cc1c(Cl)cccc1S(=O)(=O)Nc1nc(CC(=O)N2CCN(C)CC2)cs1 | inactive |
| CCOc1ccccc1-n1c(C(C)N2CCN(C(=O)COc3ccc(Cl)cc3)CC2)nc2ccccc2c1=O (centres undefined) | inactive |
| Oc1ccc2c3c1O[C@H]1[C@H](N(CCCl)CCCl)CC[C@@]4(O)[C@@H](C2)N(CC2CC2)CC[C@]314 | inactive |
| OC1(c2ccc(Cl)cc2)c2ccccc2C2=NCCN21 (centres undefined) | inactive |
| COC(=O)N1CCN(C(=O)Cc2ccc(Cl)c(Cl)c2)[C@@H](CN2CCCC2)C1 | inactive |
| C[C@@](O)(COc1ccc(C#N)cc1)C(=O)Nc1ccc(C#N)c(C(F)(F)F)c1 | inactive |
| COc1c(C(C)C)cc2c(c1O)[C@@]1(C(=O)O)CCCC(C)(C)C1CC2 (some centres undefined) | inactive |
| CCCSP(=O)(OCC)SCCC | inactive |
| CC[C@H]1CN2CC[C@H]1C[C@H]2[C@H](O)c1ccnc2ccc(OC)cc12 | inactive |
| CCc1[nH]c2ccc(OC)cc2c1CCN(C)C | inactive |
| COC(=O)[C@@]12C(=O)C(C)C(=O)[C@]1(C)C(C)=C[C@H]1[C@]3(C=O)CC[C@H](OC(C)=O)C(C)(C)[C@H]3CC[C@@]12C (some centres undefined) | inactive |
| C/C=C(\C)C(=O)OC1CC2C(CC=C3CC(OC4CC(OC)C(OC5CC(OC)C(OC6OC(C)C(OC7OC(CO)C(O)C(O)C7O)C(OC)C6O)C(C)O5)C(C)O4)CCC32C)C2(O)CCC(C(C)=O)C12C (centres undefined) | inactive |
| CCN1C[C@]2(OC(=O)c3ccccc3NC(C)=O)CC[C@H](OC)[C@@]34[C@@H]2C[C@@H]([C@@H]13)[C@@]1(O)C[C@H](OC)[C@H]2C[C@@H]4[C@]1(O)[C@H]2OC | inactive |

biological target: Cytochrome P450 2D6 (Homo sapiens) (UniProt P10635); test: Cytochrome P450 family 2 subfamily D member 6 (CYP2D6) small molecule antagonists: luciferase biochemical (cell-free) qHTS assay (AID 1645840; active means well fitted curve in the direction sought with a large enough effect in the repeat runs; an effect the other way counts as inactive or inconclusive; further: nearly all actives have a fitted effect of over 55% in size); settings: P450-Glo CYP2D6 enzyme, luciferin luminescence, 1 h; series mostly up to 57.4 µM
Sequence (P10635 whole entry, looked up): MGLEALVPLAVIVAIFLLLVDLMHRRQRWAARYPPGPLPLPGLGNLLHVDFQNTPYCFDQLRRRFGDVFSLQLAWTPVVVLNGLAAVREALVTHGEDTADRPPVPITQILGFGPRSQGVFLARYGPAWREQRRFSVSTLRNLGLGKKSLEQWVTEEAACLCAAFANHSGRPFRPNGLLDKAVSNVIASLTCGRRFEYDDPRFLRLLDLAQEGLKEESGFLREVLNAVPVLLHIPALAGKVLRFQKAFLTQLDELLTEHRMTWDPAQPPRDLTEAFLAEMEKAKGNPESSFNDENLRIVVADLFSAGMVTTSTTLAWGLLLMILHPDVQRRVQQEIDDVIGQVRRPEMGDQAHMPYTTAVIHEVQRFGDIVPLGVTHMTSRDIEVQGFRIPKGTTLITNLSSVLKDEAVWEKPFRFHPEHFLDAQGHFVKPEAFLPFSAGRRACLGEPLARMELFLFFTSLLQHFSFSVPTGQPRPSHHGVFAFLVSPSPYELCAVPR
Outline: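 P450-Glo luminescent screen: recombinant CYP2D6 enzyme–proluciferin substrate mix preincubated with compound 10 min at room temperature, then NADPH regeneration added for 1 h at room temperature. Detection reagent added for 20 min; luciferin light read as relative luminescence units.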

| SMILES | Potency |
| --- | --- |
| COc1cc(C)[nH]c(=O)c1CNC(=O)c1c(C)n([C@H](C)C2CCOCC2)c2ccccc12 | inactive |
| COc1cc(CCNCc2ccccc2O)c(OC)cc1C#N | 1.9 µM (active) |
| Cc1cccc(NC(=O)N[C@@H]2N=C(c3ccccc3)c3ccccc3N(C)C2=O)c1 | inactive |
| CCc1c(C(=O)C(N)=O)c2c(OCC(=O)OC)cccc2n1Cc1ccccc1 | inactive |
| CC(C)[C@@H](CN1CC[C@@](C)(c2cccc(O)c2)[C@@H](C)C1)NC(=O)[C@H]1Cc2ccc(O)cc2CN1 | 6.01 µM (active) |
| CN(C(=O)Cc1ccccc1)C(CN1CCCC1)c1ccccc1 (centres undefined) | 0.0849 µM (active) |
| Cc1c(Cl)cccc1S(=O)(=O)Nc1nc(CC(=O)N2CCN(C)CC2)cs1 | inactive |
| CCOc1ccccc1-n1c(C(C)N2CCN(C(=O)COc3ccc(Cl)cc3)CC2)nc2ccccc2c1=O (centres undefined) | inactive |
| OC1(c2ccc(Cl)cc2)c2ccccc2C2=NCCN21 (centres undefined) | 2.68 µM (active) |
| COC(=O)N1CCN(C(=O)Cc2ccc(Cl)c(Cl)c2)[C@@H](CN2CCCC2)C1 | 4.77 µM (active) |
| CCCSP(=O)(OCC)SCCC | 58.4 µM (active) |
| CCc1[nH]c2ccc(OC)cc2c1CCN(C)C | 1.9 µM (active) |
